Measured values: PubChem BioAssay
“And” between values parts separate entries of the source, which are not always exact repeats. Identical values can stand only once. A structure can be active in one record and inactive in another. The source made the active and inactive calls.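 Rule for the calls, unless noted: active = compounds whose cell count with miR-34 switched on is under 0.7 times the count with it off; inactive = the rest.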

Tests used:
[1] = compounds altering viability of human ES cells (AID 493140; call rule not given here;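 note: cells exposed to compounds for four days before counting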); conditions: human embryonic stem cell survival screen; stronger effect = higher value
[2] = P. berghei load reduction in hepatocytes – cell-based, HepG2, luciferase luminescence, HepG2 viability, primary screen (AID 624349; in the data active = parasite load remaining mostly below about 12%, no sharp cut-off; inactive = mostly above about 10%;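 note: 100% = mean of DMSO negative control wells on the same plate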); conditions: P. berghei liver stage in HepG2, luciferase luminescence, concentration not given here; parasite load remaining: stronger effect = lower value; viability: measured here: HepG2 viability without parasites
[3] = Wnt pathway potentiators raising nuclear beta-catenin – imaging, WNT3A-conditioned medium, mouse C2C12, NPC library, primary screen (AID 1117326; in the data active = nuclear beta-catenin stimulation mostly above about 4.2%, no sharp cut-off; inactive = mostly below about 10%); conditions: stronger effect = higher value
[4] = stimulators of insulin release from INS-1E, primary screen, cell-based, 5 mM glucose, NPC library (AID 1117329;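 active = compound raises insulin release from rat beta cells at 5 mM glucose, no numeric limit stated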); conditions: rat INS-1E insulin secretion, at 10 µM, stronger effect = higher value
[5] = growth inhibition of GSK3B-pretreated HCT116 cells – cell-based, CellTiter-Glo, 0.2 to 20 µM (AID 1117336;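 active = compounds lowering colon cancer cell viability after pretreatment blocking the GSK3B kinase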); conditions: HCT116 viability after GSK3B inhibitor, at 20 µM, stronger effect = higher value
[6] = inhibition of endothelial tube formation, primary screen, imaging, VEGF stimulated, CD31 staining, tube area, NPC library (AID 1117340;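 active = compound that reduces growth-factor-driven endothelial tube area in a mixed cell culture, no cutoff stated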); conditions: VEGF-stimulated ADSC/ECFC co-culture, at 10 µM, stronger effect = higher value
[7] = GLP1 release stimulators, primary, NCI-H716, NPC library (AID 1117341;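 active = compound raises GLP1 secretion from the human gut endocrine cells, with no numeric limit stated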); conditions: NCI-H716 cells, at 10 µM, stronger effect = higher value
[8] = HCT116 colon cancer cell growth inhibition, primary screen, CellTiter-Glo luminescence, NPC library (AID 1117342;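 active = compounds that lower survival of HCT116 colon cancer cells in the luminescence readout, no numeric limit stated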); conditions: at 20 µM (top of the series)
[9] = reduced SW480 viability measured with CellTiter-Glo, NPC library, primary (AID 1117343;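 active = compounds that lower viability of the colon cancer cells in the luminescence readout, with no numeric limit stated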); conditions: CellTiter-Glo luminescence; at 20 µM (top of the series) unless noted
[10] = NPC library primary testing for decreased DLD-1 cell viability via CellTiter-Glo (AID 1117346;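 active = compounds that lower survival of DLD-1 colon cancer cells in the luminescence readout, no cutoff given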); conditions: DLD-1 viability, CellTiter-Glo luminescence; at 20 µM (top of the series)
[11] = EMT-state selective cytotoxicity in co-culture – imaging, PC-3E GFP, TEM4-18 mCherry, primary screen (AID 1345086;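 active = compounds killing one labelled cell type while sparing the other, by normalised counts and ratio limits, not self-fluorescent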;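 for all read-outs here: cells exposed to compound for 72 h before imaging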;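 for red/green cell ratio (normalised): normalised mesenchymal count divided by normalised epithelial count so high means epithelial killing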); conditions: PC-3E GFP / TEM4-18 mCherry co-culture, imaging cell counts, at 1 µM; for red/green cell ratio (normalised): actives lie on both sides, counts scaled to control wells, 1 = unselective
[12] = viability loss with induced miR-34 in A549 – imaging, A549 dox-inducible miR-34, nuclei and caspase counts, primary screen (AID 1347080); conditions: A549 miR-34 inducible, Hoechst nuclei count, 48 h
[13] = MELAS cybrid and Rieske KO viability enhancers – cell-based, MELAS cybrids, Rieske KO mouse fibroblasts, CellTiter-Glo, primary screen (AID 1508586;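 active = mean z-score across replicates of 1.96 or higher in either the MELAS or the Rieske mutant cell line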;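 note: z relative to plate mean and SD of compound and empty wells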); conditions: low glucose
[14] = molecular target: NAD(+) hydrolase SARM1 (Homo sapiens) (UniProt Q6SZW1); experiment: blocking NAD cleavage by SARM1 SAM-TIR – cell lysate, NAD-Glo luminescence (AID 1508614;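 active = compound whose remaining NAD level is above about 45 nM, limit read from the data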;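 note: higher remaining NAD means stronger inhibition of SARM1 NADase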); conditions: SAM-TIR HEK293T lysate NADase, at 1 µM, stronger effect = higher value
Chain of NAD(+) hydrolase SARM1 (Homo sapiens) (Q6SZW1 whole entry, looked up): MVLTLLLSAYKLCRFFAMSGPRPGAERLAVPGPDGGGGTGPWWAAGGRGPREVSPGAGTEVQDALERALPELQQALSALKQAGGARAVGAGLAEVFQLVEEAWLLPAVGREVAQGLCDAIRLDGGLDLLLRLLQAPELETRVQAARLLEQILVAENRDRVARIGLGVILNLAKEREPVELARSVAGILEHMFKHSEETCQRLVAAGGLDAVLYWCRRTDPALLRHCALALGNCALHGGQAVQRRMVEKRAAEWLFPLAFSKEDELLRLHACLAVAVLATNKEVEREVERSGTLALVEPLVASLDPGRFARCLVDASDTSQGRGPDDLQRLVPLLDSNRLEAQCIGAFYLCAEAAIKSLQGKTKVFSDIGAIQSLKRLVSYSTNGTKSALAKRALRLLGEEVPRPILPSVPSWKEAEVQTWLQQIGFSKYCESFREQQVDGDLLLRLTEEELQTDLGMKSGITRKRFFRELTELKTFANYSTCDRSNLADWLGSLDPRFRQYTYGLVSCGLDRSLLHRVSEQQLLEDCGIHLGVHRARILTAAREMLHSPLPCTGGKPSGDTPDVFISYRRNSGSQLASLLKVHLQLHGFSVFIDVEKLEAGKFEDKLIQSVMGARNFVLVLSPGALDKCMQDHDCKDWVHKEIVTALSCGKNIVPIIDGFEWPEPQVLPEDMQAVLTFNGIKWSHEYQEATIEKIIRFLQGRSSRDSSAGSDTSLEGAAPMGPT

[15] = growth inhibition, single agent or in combination, cell-based, chromothripsis tumors, cisplatin or BGB combos (AID 1671449; in the data active = inhibition above about 80%;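 note: cells exposed for 96 hours; 0% = vehicle DMSO and 100% = killing by high DMSO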); conditions: LFS_MB_P medulloblastoma cells
[16] = growth inhibition, single agent and combos, cell-based, chromothripsis tumors, cisplatin or BGB combos (AID 1671450; in the data active = inhibition above about 80%;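 note: cells exposed to compound for four days; 0% = vehicle DMSO and 100% = cell killing by high DMSO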); conditions: HDN33 neuroblastoma cells, stronger effect = higher value
[17] = growth inhibition, single agents and combos, ICB984, cell-based, cisplatin or BGB combos, synergistic combos for chromothripsis tumors (AID 1671451; call rule not given here;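 note: cells exposed for 96 hours before readout; 0% = vehicle DMSO and 100% = killing by high DMSO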); conditions: ICB984 medulloblastoma cells, drug combinations, stronger effect = higher value
[18] = growth inhibition, single agents and combos, HTB85, cell-based, BGB or cisplatin IC20 combos, synergistic combos for chromothripsis tumors (AID 1671453; in the data active = inhibition above about 80%;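 note: cells exposed for 96 hours before readout; 0% = vehicle DMSO and 100% = high DMSO killing control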); conditions: HTB85 osteosarcoma cells, drug combinations, stronger effect = higher value
[19] = growth inhibition, MDA-MB-436, cell-based, BGB or cisplatin combos, synergistic combos for chromothripsis tumors (AID 1671458; call rule not given here;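 note: cells exposed for 96 hours; 0% = vehicle DMSO and 100% = killing by high DMSO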); conditions: MDA-MB-436 breast carcinoma growth inhibition, drug combinations, stronger effect = higher value
[20] = measured here: epithelial PC-3E GFP cell survival
[21] = measured here: mesenchymal TEM4-18 mCherry cell survival
[22] = stronger effect = lower value, cell number ratio, induced over uninduced
[23] = measured here: relative caspase fold change +Dox/-Dox
[24] = measured here: total cells with miR-34 induction, stronger effect = lower value
[25] = measured here: total cells without miR-34 induction
[26] = MELAS cybrid survival, CellTiter-Glo 48 h, stronger effect = higher value
[27] = Rieske KO mouse fibroblast survival, CellTiter-Glo 72 h

## CC(C)(Oc1ccc(C2CC2(Cl)Cl)cc1)C(=O)O (stereo unspecified)
[1]
  survival: 3.17 (inactive)
[2]
  parasite load remaining: 67% (inactive)
  viability: 69.5%
[3]; at 10 µM
  nuclear beta-catenin stimulation: -1.2% (inactive)
[3]; stimulation, at 2 µM
  nuclear beta-catenin stimulation: -1%
[4]
  insulin secretion stimulation: -1.6% (inactive)
[5]
  viability decrease: 0.1% (inactive)
[6]
  tube area decrease: -3% (inactive)
[7]
  GLP1 secretion stimulation: 1.4% (active)
[8]
  inhibition of viability: -3.5% (inactive)
[9]
  viability decrease (inhibition): -7.2% (inactive)
[10]
  viability decrease (inhibition): -11.1% (inactive)
[11]
  red/green cell ratio (normalised): 1.11 (inactive)
[11]; [20]
  normalised cell number: 1.15
[11]; [21]
  normalised cell number: 1.28
[12]; [22]
  fold change: 1.01 (inactive) and 0.95 (inactive) and 0.923 (inactive)
[12]; [23]
  fold change: 2.14 and 0.705 and 0.604
[12]; [24]
  cell count: 9720 and 9780 and 8880
[12]; [25]
  cell count: 9650 and 10300 and 9610
[13]; [26]
  z-score: -0.289 (inactive) and 0.864 (inactive)
[13]; [27]
  z-score: -0.625 and 0.179
[14]
  remaining NAD: 10 nM (inactive)

## O=C1Cc2cc(CCN3CCN(c4nsc5ccccc45)CC3)c(Cl)cc2N1
[3]; at 10 µM
  nuclear beta-catenin stimulation: 0.7% (inactive)
[3]; stimulation, at 2 µM
  nuclear beta-catenin stimulation: 0.6%
[4]
  insulin secretion stimulation: 0.65% (inactive)
[5]
  viability decrease: 117% (active)
[6]
  tube area decrease: 22.4% (inactive)
[7]
  GLP1 secretion stimulation: 2.9% (inactive)
[8]
  inhibition of viability: 124% (active)
[9]
  viability decrease (inhibition): 91.1% (active)
[10]
  viability decrease (inhibition): 101% (active)
[11]
  red/green cell ratio (normalised): 0.94 (inactive)
[11]; [20]
  normalised cell number: 1.17
[11]; [21]
  normalised cell number: 1.1
[12]; [22]
  fold change: 0.799 (inactive) and 0.929 (inactive) and 0.946 (inactive)
[12]; [23]
  fold change: 1.72 and 0.693 and 2.86
[12]; [24]
  cell count: 4490 and 6730 and 8460
[12]; [25]
  cell count: 5620 and 7240 and 8940
[13]; [26]
  z-score: -0.541 (inactive) and 0.954 (inactive)
[13]; [27]
  z-score: 1.41 and -0.174
[14]
  remaining NAD: 10 nM (inactive)

## CN1CCN(c2c(F)cc3c(=O)c(C(=O)O)cn(CCF)c3c2F)CC1
[2]
  parasite load remaining: 13% (inactive)
  viability: 62.5%
[3]; at 10 µM
  nuclear beta-catenin stimulation: 0.3% (inactive)
[3]; stimulation, at 2 µM
  nuclear beta-catenin stimulation: 0.9%
[4]
  insulin secretion stimulation: -1% (inactive)
[5]
  viability decrease: -13.8% (inactive)
[6]
  tube area decrease: 12.8% (inactive)
[7]
  GLP1 secretion stimulation: 7.1% (inactive)
[8]
  inhibition of viability: 4.1% (inactive)
[9]
  viability decrease (inhibition): 4.9% (inactive)
[10]
  viability decrease (inhibition): -10.7% (inactive)
[11]
  red/green cell ratio (normalised): 1.08 (inactive)
[11]; [20]
  normalised cell number: 1.16
[11]; [21]
  normalised cell number: 1.24
[12]; [22]
  fold change: 0.864 (inactive)
[12]; [23]
  fold change: 1.53
[12]; [24]
  cell count: 9860
[12]; [25]
  cell count: 11400
[13]; [26]
  z-score: -0.514 (inactive) and -0.443 (inactive)
[13]; [27]
  z-score: -0.857 and -0.453
[15]; at 0.5 µM, stronger effect = higher value
  inhibition: 2.95% (inactive)
[15]; measured here: combination with BGB IC20, at 0.005 µM
  inhibition: 20.9%
[15]; measured here: combination with BGB IC40, at 0.005 µM
  inhibition: 16.6%
[15]; measured here: combination with BGB IC40, at 0.05 µM
  inhibition: 22.7%
[15]; measured here: combination with cisplatin, at 0.5 µM, stronger effect = higher value
  inhibition: -9.55%
[15]; measured here: combination with cisplatin, at 5 µM, stronger effect = higher value
  inhibition: 1.02%
[16]; BGB combo, at 5 µM
  inhibition: 17.4%
[16]; at 0.5 µM
  inhibition: 15.1% (inactive)
[16]; cisplatin combo, at 5 µM
  inhibition: 34.1%
[16]; measured here: with BGB IC20 combination, at 0.5 µM
  inhibition: 12.4%
[16]; measured here: with cisplatin IC20 combination, at 0.5 µM
  inhibition: 22.9%
[16]; single agent, at 5 µM
  inhibition: 6.61%
[17]; BGB IC20 combo, at 0.005 µM
  inhibition: 3.45%
[17]; BGB IC40 combo, at 0.005 µM
  inhibition: 12%
[17]; BGB IC40 combo, at 0.05 µM
  inhibition: 3.66%
[17]; at 0.5 µM
  inhibition: -15.4% (inactive)
[17]; cisplatin combo, at 0.05 µM
  inhibition: 0.969%
[17]; cisplatin combo, at 0.5 µM
  inhibition: -17.2%
[17]; cisplatin combo, at 5 µM
  inhibition: -29.4%
[17]; measured here: 5 uM single agent, at 5 µM
  inhibition: -20.3%
[18]; at 0.5 µM
  inhibition: 2.85% (inactive)
[18]; measured here: with BGB IC20, at 0.5 µM
  inhibition: 3.83%
[18]; measured here: with BGB IC20, at 5 µM
  inhibition: 4.56%
[18]; measured here: with cisplatin IC20, at 0.5 µM
  inhibition: -12%
[18]; measured here: with cisplatin IC20, at 5 µM
  inhibition: -2.52%
[18]; single agent, at 5 µM
  inhibition: 7.25%
[19]; at 0.5 µM
  inhibition: 2.48% (inactive)
[19]; measured here: BGB combination, at 0.5 µM
  inhibition: 6.04%
[19]; measured here: BGB combination, at 5 µM
  inhibition: -1.46%
[19]; measured here: cisplatin combination, at 0.5 µM
  inhibition: -0.921%
[19]; measured here: cisplatin combination, at 5 µM
  inhibition: -0.504%

## OC1(c2ccc(Cl)c(C(F)(F)F)c2)CCN(CCCC(c2ccc(F)cc2)c2ccc(F)cc2)CC1
[3]; at 10 µM
  nuclear beta-catenin stimulation: -2.1% (inactive)
[3]; stimulation, at 2 µM
  nuclear beta-catenin stimulation: 27.1%
[4]
  insulin secretion stimulation: 0.05% (inactive)
[5]
  viability decrease: 117% (active)
[6]
  tube area decrease: 112% (active)
[7]
  GLP1 secretion stimulation: 51.4% (active)
[8]
  inhibition of viability: 124% (active)
[9]
  viability decrease (inhibition): 158% (active)
[10]
  viability decrease (inhibition): 101% (active)
[11]
  red/green cell ratio (normalised): 0.98 (inactive)
[11]; [20]
  normalised cell number: 0.98
[11]; [21]
  normalised cell number: 0.96
[12]; [22]
  fold change: 0.677 (active) and 0.99 (inactive)
[12]; [23]
  fold change: 1.19 and 0.678
[12]; [24]
  cell count: 3030 and 2930
[12]; [25]
  cell count: 4480 and 2970
[13]; [26]
  z-score: -0.344 (inactive)
[13]; [27]
  z-score: -0.197
[14]
  remaining NAD: 10 nM (inactive)
